The test system of experiment [1] is DLD1. The experiment in a line: cell viability (CellTiter-Glo) relative to plate median (fraction of plate median); higher = more viable cells. To be noted: 5 µM; treatment time 24 h; reporter: 7TFP. In short, it runs like this:
(§1)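 Cells were seeded in 384-well plates; these were colorectal cancer lines stably transduced with lentiviral 7TFP or TCF4/Wnt firefly luciferase reporters. After 24 h, library compounds went in at a final 5 µM, and exposure lasted 24 h. Parallel plates were then read for firefly luciferase or CellTiterGlo luminescence, each well normalised to its plate median, with two independent replicates averaged.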

In a further experiment the test system is HCT116. Described as above. To be noted: 5 µM; treatment time 24 h; reporter: TCF4/Wnt. The gist of the method:
as §1

For experiment [2], the system named is SW480. The experiment is described as above. To be noted: 5 µM; treatment time 24 h; reporter: 7TFP. The gist of the method: as §1
For experiment [3], the system named is DLD1. Briefly: TCF/Wnt firefly luciferase reporter signal relative to plate median (fraction of plate median); higher = higher Wnt reporter signal. To be noted: 5 µM; treatment time 24 h; reporter: 7TFP. In short, it runs like this: as §1
Experiment [4] concerns SW480. Described as above. The following applies: 5 µM; treatment time 24 h; reporter: 7TFP. The gist of the method: as §1

± gives the standard deviation of the averaged measurements.

`COc1c(Cl)ccc(Cl)c1C(=O)O`: the cell viability in the experiment with DLD1 [1] was 1.01 ± 0.039; with HCT116, 1.11 ± 0.16; in the experiment with SW480 [2] it was 0.99 ± 0.057. For the same compound, the “TCF/Wnt firefly luciferase reporter signal” value in the experiment with DLD1 [3] turned out to be 1 ± 0.15; in the experiment on SW480 [4], 0.874 ± 0.0057.

For the compound `CC(=O)NCCCS(=O)(=O)O`, the cell viability was 1.03 ± 0.091 with DLD1 [1], 1.03 ± 0.028 in the experiment on HCT116 and 1.025 ± 0.0071 in the experiment with SW480 [2]. The “TCF/Wnt firefly luciferase reporter signal” value in the experiment with DLD1 [3] turned out to be 1.12 ± 0.11; with SW480 [4] it was 1.06 ± 0.071.

In the case of `C[C@@H]1CC[C@]2(C(=O)O[C@@H]3O[C@H](CO)[C@@H](O)[C@H](O)[C@H]3O)CC[C@]3(C)C(=CC[C@@H]4[C@@]5(C)C[C@@H](O)[C@H](O)[C@@](C)(CO)[C@@H]5CC[C@]43C)[C@@H]2[C@]1(C)O` [Nigaichigoside F1], the cell viability was found to be 1.17 ± 0.11 in the experiment with DLD1 [1], 1.02 ± 0.072 with HCT116 and 1.05 ± 0.042 in the experiment on SW480 [2]. Further, the “TCF/Wnt firefly luciferase reporter signal” value with DLD1 [3] amounted to 1.08 ± 0.028; with SW480 [4], 1.06 ± 0.24.

In the case of `CCCCC(=O)Oc1ccccc1C(=O)O`, the cell viability in the experiment with DLD1 [1] is 0.984 ± 0.013; with HCT116, 0.98 ± 0.042; with SW480 [2], 0.988 ± 0.018. Further, the “TCF/Wnt firefly luciferase reporter signal” value was found to be 1 ± 0.052 with DLD1 [3] and 1 ± 0.2 with SW480 [4].

In the case of `O=c1c(O)c(-c2ccccc2)oc2cc(O)ccc12`, the cell viability came out at 1 ± 0.05 with DLD1 [1], 1.06 ± 0.057 in the experiment on HCT116 and 1.035 ± 0.0071 in the experiment with SW480 [2]. For the same compound, the figures for the “TCF/Wnt firefly luciferase reporter signal” value with DLD1 [3] and in the experiment with SW480 [4] were 1.01 ± 0.044 and 0.925 ± 0.1, respectively.

As for `O=C(/C=C/c1ccccc1)c1ccc(O)cc1`, the cell viability with DLD1 [1] is 0.834 ± 0.11; in the experiment on HCT116, 0.906 ± 0.047; with SW480 [2], 0.898 ± 0.013. Besides, the “TCF/Wnt firefly luciferase reporter signal” value was found to be 0.88 ± 0.1 with DLD1 [3] and 0.976 ± 0.2 in the experiment with SW480 [4].

In the case of `COc1c2c(cc3occ(-c4ccc5c(c4)OCO5)c(=O)c13)OC(C)(C)C=C2`, the cell viability in the experiment with DLD1 [1] is 0.973 ± 0.067; in the experiment on HCT116, 0.951 ± 0.11; with SW480 [2] it was 0.9305 ± 0.005. In addition, the “TCF/Wnt firefly luciferase reporter signal” value in the experiment with DLD1 [3] amounted to 0.799 ± 0.37; in the experiment on SW480 [4], 0.607 ± 0.49.

Take `COc1cc(OC)c2ccc(=O)oc2c1`: the cell viability in the experiment on DLD1 [1] turned out to be 1.08 ± 0.057; in the experiment on HCT116, 0.999 ± 0.2; with SW480 [2], 1.07. Besides, the “TCF/Wnt firefly luciferase reporter signal” value with DLD1 [3] stood at 1.02 ± 0.084; in the experiment with SW480 [4], 1.01 ± 0.071.

Regarding `O=C1CCc2cc(OCCCCc3nnnn3C3CCCCC3)ccc2N1`, the figures for the cell viability in the experiment with DLD1 [1], with HCT116 and with SW480 [2] were 0.979 ± 0.03, 1.09 ± 0.028 and 1.035 ± 0.0071, respectively. For the same compound, the “TCF/Wnt firefly luciferase reporter signal” value with DLD1 [3] amounted to 1.03 ± 0.021; in the experiment on SW480 [4] it was 0.987 ± 0.075.

As for `CC1(C)C(=O)C=C[C@@]2(C)C1CC(=O)[C@@]1(C)C3=CC(=O)O[C@@H](c4ccoc4)[C@]3(C)CCC12` (stereo not given in full), the results for the cell viability with DLD1 [1], in the experiment with HCT116 and in the experiment with SW480 [2] were 0.921 ± 0.04, 0.988 ± 0.045 and 0.977 ± 0.027, respectively. The “TCF/Wnt firefly luciferase reporter signal” value in the experiment on DLD1 [3] was 0.913 ± 0.03; in the experiment with SW480 [4] it was 0.956 ± 0.076.

`COc1cccc2c1CCC1CC(=O)CC[C@]21C` (stereo not given in full): the cell viability stood at 1.06 ± 0.014 in the experiment with DLD1 [1], 1.02 ± 0.086 with HCT116 and 1.02 ± 0.035 in the experiment with SW480 [2]. For the same compound, the “TCF/Wnt firefly luciferase reporter signal” value was 0.972 ± 0.016 in the experiment on DLD1 [3] and 1.04 ± 0.17 with SW480 [4].

`CN1C(C)(C)CCCC1(C)C`: the values for the cell viability in the experiment with DLD1 [1], with HCT116 and with SW480 [2] were 0.993 ± 0.0099, 0.939 ± 0.13 and 1.02 ± 0.059, respectively. Further, the “TCF/Wnt firefly luciferase reporter signal” value with DLD1 [3] came out at 0.982 ± 0.011; in the experiment with SW480 [4], 1 ± 0.025.

With `C[C@H]1CCC/C=C/C(=O)c2c(O)cc(O)cc2CC(=O)O1` [Dehydro-Curvularin], the cell viability stood at 0.9905 ± 0.005 with DLD1 [1], 1.08 ± 0.014 in the experiment on HCT116 and 1.02 ± 0.03 in the experiment on SW480 [2]. For the same compound, the “TCF/Wnt firefly luciferase reporter signal” value was 1.095 ± 0.0071 in the experiment with DLD1 [3] and 1 ± 0.07 in the experiment on SW480 [4].

These data come from the supplement of paper PMC6522484.
